Hit rate of the full screen: of about 3,400 compounds, about 840 (25%) were called active. Another 11% or so got no clear call; they are omitted.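 Rule for the calls: active = fitted half-maximal concentration of signal decrease at or below twice the sample's top tested concentration; inconclusive = flat curve between -70 and -30 percent, or poor fit; inactive = flat within 30 percent, signal rise, or potency above limit.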 The list is a sample of the results. Results with a measured potency or affinity are listed apart.

From PubChem BioAssay AID1259418 (Broad Institute, 2018) come the findings set out here.

The nature of this test: inhibitors of Toxoplasma growth in IFN-γ-primed HeLa – cell-based, ME49Luc, luciferase, 72 h, dose response (AID 1259418). As to conditions: T. gondii ME49Luc in IFN-y HeLa, stronger effect = lower value, -100% = high-dose IFN-γ control wells; at 19.5 µM unless noted.
`CCOc1ccc(-c2nc3c(s2)CN(S(=O)(=O)Cc2ccccc2)CC3)cc1`: the max activity was -19.9% [at 0.16 µM] (inactive). Consider `COc1ccccc1-c1ccc(C2[C@H]3CNC[C@@H]2N3S(=O)(=O)c2ccc(F)cc2)cc1` (stereo not given in full), for which the max activity is 43.5% (inactive). Under `C/C=C/c1ccc(C2[C@H]3CNC[C@@H]2N3S(=O)(=O)c2ccccc2C)cc1` (stereo not given in full) stands 50.4% (inactive); under `COc1cccc(-c2ccc(C3[C@H]4CNC[C@@H]3N4CC3CCCCC3)cc2)c1` (stereo not given in full), 25.6% [at 10 µM] (inactive).

Consider `Cn1cnc(S(=O)(=O)N2C[C@@H]3N[C@H](C2)C3c2ccc(-c3ccccc3F)cc2)c1` (stereo not given in full), for which the max activity is 25.3% [at 10 µM] (inactive). Under `N#Cc1ccc(-c2ccc(C3[C@@H]4CN(S(=O)(=O)c5ccc(F)cc5)C[C@H]3N4)cc2)cc1` (stereo not given in full) stands 13.9% (inactive). In the case of `NC(=O)C1(N2CCCCC2)CCN(c2ncc(NC(=O)c3ccc(Cl)cc3)cc2C(=O)O)CC1` it was -11.3% [at 10 µM] (inactive); in that of `Cc1ccc(-c2nc(CSc3nc4c(c(=O)[nH]3)CN(C(C)C)CC4)c(C)o2)cc1`, -15.7% (inactive). Under `Cc1ccc(C)c(-c2coc(-c3ccc(NC(=O)Nc4ccc(F)cc4F)cc3)n2)c1` stands -11.8% [at 2.6 µM] (inactive).

In the case of `COc1ccc(CNC(=O)CC2Nc3c4ccccc4nc(=S)n3C2=O)cc1` (stereo not given), the max activity is 22.9% [at 0.16 µM] (inactive). Under `CCc1ccc(-c2noc(-c3nnn(Cc4nc(-c5ccc(OC)cc5)oc4C)c3C)n2)cc1` stands -11.2% [at 1.35 µM] (inactive); under `CCc1nc(OCC(=O)Nc2c(C)cccc2C)c2ccccc2n1`, 19.2% [at 0.35 µM] (inactive); under `Cc1ccc(C2=NC3(CCN(CC(=O)Nc4cccc(C)c4)CC3)NC2=O)cc1`, -9.18% [at 5 µM] (inactive). In the case of `CCOc1cccc(-c2noc(-c3nnn(Cc4nc(-c5ccccc5OC)oc4C)c3C)n2)c1` it was 5.65% [at 0.35 µM] (inactive); in that of `CCOC(=O)c1nn(Cc2ccccc2)c2c1CN(C(=O)CN1CC(c3ccccc3)CC1=O)CC2` (stereo not given), -5.83% [at 0.038 µM] (inactive). In the case of `Cc1ccc2c(c1C)-n1cccc1C1(CCN(C(=O)COc3ccccc3)CC1)N2`, the max activity is -7.11% [at 2.6 µM] (inactive).

For the compound `Nc1ccc(S(=O)(=O)NC(=O)c2ccccc2)cc1`, the max activity is -6.84% [at 5 µM] (inactive). In the case of `COc1cccc(CN2CCc3nc(SCc4nc(-c5ccc(C)cc5)oc4C)[nH]c(=O)c3C2)c1` it was 42.8% (inactive). Under `Cc1ccc(-c2coc(-c3ccc(NC(=O)C(C)(C)C)cc3)n2)c(C)c1` stands 40.9% (inactive); under `CCc1ccccc1NC(=O)CN1CCC2(CC1)N=C(c1ccc(F)cc1)C(=O)N2`, -11.7% [at 0.35 µM] (inactive); under `CCc1nc(OCC(=O)Nc2ccc(C)c(C)c2)c2ccccc2n1`, 17.1% [at 0.35 µM] (inactive).

Turning to `CCc1nc(OCC(=O)Nc2ccc(C)cc2Cl)c2ccccc2n1`, the max activity was 18.6% [at 0.68 µM] (inactive). As for `CCc1nc(OCC(=O)NCc2ccc(F)cc2)c2ccccc2n1`, the max activity was -17.9% [at 0.68 µM] (inactive). Under `CCc1nc(OCC(=O)Nc2cc(Cl)ccc2Cl)c2ccccc2n1` stands 24.4% [at 2.6 µM] (inactive); under `Cc1nc(OCC(=O)Nc2ccc(C)c(F)c2)c2ccccc2n1`, 21.5% [at 10 µM] (inactive); under `CCc1nc(OCC(=O)NCc2ccc(C)cc2)c2ccccc2n1`, 13.9% (inactive).

For the compound `CCc1nc(OCC(=O)Nc2ccc(C)cc2)c2ccccc2n1`, the max activity was 32.4% (inactive). In the case of `CCc1ccc(NC(=O)COc2nc(CC)nc3ccccc23)cc1` it was -19.6% [at 1.35 µM] (inactive). In the case of `Cc1cccc(-c2nc(Cn3nnc(-c4nc(-c5ccccc5Cl)no4)c3C)c(C)o2)c1` it was 15.3% [at 10 µM] (inactive); in that of `CCc1ccccc1NC(=O)Nc1ccc(-c2nc(-c3ccccc3)co2)cc1`, 13.1% [at 5 µM] (inactive). Under `Cc1nc(-c2ccc(F)cc2)sc1-c1ccc(SCc2ccc(Cl)cc2)nn1` stands -5.59% [at 1.35 µM] (inactive).

For the compound `COc1cccc(C(=O)Nc2ccc(-c3nc(-c4ccc(C)cc4C)co3)cc2)c1`, the max activity is 37.5% (inactive). In the case of `Cc1ccc(C)c(-c2coc(-c3ccc(NC(=O)C(C)C)cc3)n2)c1` it was 14.2% (inactive). Under `COc1ccccc1-c1nc(Cn2nnc(-c3nc(-c4ccc(OC(C)C)cc4)no3)c2C)c(C)o1` stands -5.67% [at 1.35 µM] (inactive); under `COc1cccc(-c2nc3c(s2)CN(C(=O)Nc2ccc(OC)cc2OC)CC3)c1`, 52.4% (inactive); under `CC(C)OCCCNC(=O)CC1Nc2c3ccccc3nc(=S)n2C1=O` (stereo not given), 19.5% [at 0.16 µM] (inactive). In the case of `CCOc1ccc(-c2nc3c(s2)CN(S(=O)(=O)c2ccc(F)cc2)CC3)cc1` it was 36.2% (inactive). With `CCc1nc(OCC(=O)N(CC)c2ccccc2)c2ccccc2n1`, the max activity was 9.96% [at 10 µM] (inactive). With `CCN(C(=O)COc1nc(C)nc2ccccc12)c1ccccc1`, the max activity was 18.8% [at 0.68 µM] (inactive).

Regarding `CSc1ccc(-c2noc(-c3nnn(Cc4nc(-c5cccc(Cl)c5)oc4C)c3C)n2)cc1`, the max activity is 12.2% [at 0.16 µM] (inactive). On to `Cc1ccc(NC(=O)CN2CCC3(CC2)N=C(c2ccc(Cl)cc2)C(=O)N3)cc1C`, for which the max activity was -6.27% [at 0.68 µM] (inactive). Under `COc1ccc(-c2nc3c(s2)CN(S(=O)(=O)c2ccc(Cl)cc2)CC3)cc1` stands 8.74% (inactive); under `COc1ccc(-c2nc(Cn3c(=O)c4cccnc4n(-c4ccccc4)c3=O)c(C)o2)cc1`, -4.3% [at 2.6 µM] (inactive).

For `CCc1c(C)sc2c1CCN(Cc1nc(-c3ccc(C)cc3)oc1C)C2c1ccccc1` (stereo not given), the max activity is 11.6% (inactive).

As for `Cc1oc(-c2ccccc2)nc1Cn1nnc(-c2nc(-c3ccccc3Cl)no2)c1C`, the max activity was 7.39% (inactive). In the case of `COC(=O)c1cccc(NC(=O)Nc2ccc(-c3nc(-c4ccccc4)co3)cc2)c1` it was 9.82% (inactive); in that of `COc1cccc(C(=O)N2CCC3(CC2)Nc2ccc(C)c(C)c2-n2cccc23)c1`, -8.8% [at 0.16 µM] (inactive); in that of `O=C(C1CCC1)N1CC(=O)N2[C@H](CO)[C@H](c3ccc(Br)cc3)[C@H]2C1`, 54.7% (inactive). Under `CN(C)CC(=O)N1C[C@@H]2N[C@H](C1)C2c1ccc(-c2ccccc2F)cc1` (stereo not given in full) stands 5.96% [at 10 µM] (inactive); under `CN(C[C@H]1[C@H](c2ccccc2)[C@@H](CO)N1CC1CC1)C(=O)c1ccc(F)cc1`, 49.7% (inactive).
